Experimental data as given in PubChem BioAssay (NCI).
About 83,000 compounds went through this panel and 20% of them were active in at least one assay; those are over-represented in the sample as a whole.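 Interpretation: 100, growth as untreated; towards 0, rising growth inhibition; 0, no net growth; 0 to -100, cell death. Compounds scoring below 10 were considered active.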 Values without a mark were called inactive. Active and inactive are the calls of the source.

Tests used:
Assay in all cases: NCI-60 one-dose screen, 48 h (100 = growth as untreated, 0 = no growth, -100 = all killed)
Conditions in all cases: 10 µM unless noted
SR leukemia = tested on: SR leukemia
RPMI-8226 leukemia = tested on: RPMI-8226 leukemia
OVCAR-8 ovarian = tested on: OVCAR-8 ovarian
OVCAR-5 ovarian = tested on: OVCAR-5 ovarian
OVCAR-4 ovarian = tested on: OVCAR-4 ovarian
SK-OV-3 ovarian = tested on: SK-OV-3 ovarian
IGROV1 ovarian = tested on: IGROV1 ovarian
OVCAR-3 ovarian = tested on: OVCAR-3 ovarian
HS 578T breast = tested on: HS 578T breast
NCI/ADR-RES ovarian = tested on: NCI/ADR-RES ovarian
T-47D breast = tested on: T-47D breast
BT-549 breast = tested on: BT-549 breast
MDA-MB-435 melanoma = tested on: MDA-MB-435 melanoma
SW-620 colon = tested on: SW-620 colon
MCF7 breast = tested on: MCF7 breast
HCT-116 colon = tested on: HCT-116 colon
HCC-2998 colon = tested on: HCC-2998 colon
KM12 colon = tested on: KM12 colon

SMILES | growth (SR leukemia) | growth (RPMI-8226 leukemia) | growth (OVCAR-8 ovarian) | growth (OVCAR-5 ovarian) | growth (OVCAR-4 ovarian) | growth (SK-OV-3 ovarian) | growth (IGROV1 ovarian) | growth (OVCAR-3 ovarian) | growth (HS 578T breast) | growth (NCI/ADR-RES ovarian) | growth (T-47D breast) | growth (BT-549 breast) | growth (MDA-MB-435 melanoma) | growth (SW-620 colon) | growth (MCF7 breast) | growth (HCT-116 colon) | growth (HCC-2998 colon) | growth (KM12 colon)
Cc1ccc2oc(=O)cc(C3C(C#N)=C(N)Oc4c3ccc3ccccc43)c2c1 (stereo unspecified) | 27.6% | 70.2% | 85.8% | 99.3% | 87.8% | 88.1% | 75.6% | 75.6% | 85.5% | 62.9% | 69% | 70.2% | 6.57% (active) | 55% | 42.1% | 69.2% | 91.4% | 55.1%
COc1ccc(/C=C/C(=O)c2ccc(Oc3ncnc4ccccc34)cc2)cc1OC | 16.7% | 0.391% (active) | 85.1% | 92.9% | 70.4% | 91.1% | 33.5% | 43.8% | 88.5% | 80.3% | 52.3% | 60.6% | 39.1% | 32.2% | 8.88% (active) | -42.6% (active) | 29.1% | 22.6%
CC1OC(n2c3ccccc3c3c4c(c5c6ccccc6[nH]c5c32)C(=O)N(CCN[C@@H]2CCC[C@H]2N)C4=O)CC(O)C1O (stereo partly specified) | -19.1% (active) | -5.48% (active) | 18% | 49.2% | 24.7% | 20.1% | 22.7% | 27.7% | 30% | 77.6% | 19.6% | 23.8% | 18.4% | 5.32% (active) | -34% (active) | 9.41% (active) | -9.5% (active) | 14.7%
O=c1c2ccccc2sc2c(NCCN3CCOCC3)nc3ccccc3c12 | 3.91% (active) | 40.3% | 58.8% | 84.9% | 65.6% | 50.8% | 66.2% | 79.2% | 52.7% | 63.5% | 52.2% | 73.7% | 70.1% | 18% | 43.7% | 42.5% | 54.2% | 30%
CCCCCn1ncc(-c2c(O)c(O)cc3c(O)c(-c4c(C)cc5c(-c6cnn(CCCCC)n6)c(O)c(O)cc5c4O)c(C)cc23)n1 | -29.1% (active) | 0.346% (active) | 8.04% (active) | 32.3% | 34.6% | -0.985% (active) | 13.2% | 8.42% (active) | 31% | 2.37% (active) | -5.48% (active) | 7.18% (active) | 17.1% | 18.5% | 4.84% (active) | 3.24% (active) | 0.112% (active) | 4.29% (active)
COc1cc2ncn3c(=O)c4c5c(sc4nc3c2cc1OC)CCCCC5 | 97.9% | 103% | 102% | 98.6% | 101% | 99.6% | 79.3% | 98.4% | 99.7% | 92.4% | 84.7% | 105% | 109% | 101% | 86.8% | 97.4% | 106% | 99.2%
C=CC(=O)NC(=O)Nc1ccccc1Cl | 39.8% | 21.4% | 84.5% | 111% | 103% | 87.3% | 88.2% | 68.7% | 96.8% | 105% | 65.8% | 75.3% | 82.4% | 53.6% | 27.1% | 55.5% | 110% | 96.4%
Nc1nccc(=S)[nH]1 | 87.1% | 96.6% | 104% | 111% | 114% | 102% | 107% | 109% | 103% | 107% | 99.6% | 114% | 110% | 103% | 93.4% | 109% | 114% | 106%
FC(F)(F)c1cn(CCN2CCOCC2)c2ncnc(Cl)c12 | -40.3% (active) | 99% | 18.7% | 106% | 82.4% | 101% | 13.4% | 63.3% | 81.9% | 92.8% | 95.1% | 93.6% | 56.5% | 53.7% | 97.5% | 15.4% | 75.2% | 101%
COc1ccc(-c2nnc(SCC(=O)Nc3ccc(C(=O)/C=C/c4ccc(Cl)cc4)cc3)o2)cc1OC | 24.2% | 59.4% | 37.4% | 90.5% | -17.1% (active) | 87.4% | 70.4% | 106% | 102% | 38.4% | 90.1% | 57.3% | 81.1% | 101% | 57.5% | 75.6% | 96% | 97.9%
O=C(/C=C/c1ccccc1)Oc1ccc(/C=C/c2cc(OC(=O)/C=C/c3ccccc3)cc(OC(=O)/C=C/c3ccccc3)c2)cc1 | 92% | 99.8% | 84.7% | 96.6% | 100% | 86.5% | 98.6% | 107% | 95.9% | 103% | 81.9% | 102% | 101% | 99.6% | 103% | 96.3% | 104% | 103%
C=C1C(=O)O[C@H]2[C@H]1CC/C(COC(=O)OC/C1=C/CC[C@@]3(C)O[C@H]3[C@H]3OC(=O)[C@@H](CN(C)C)[C@@H]3CC1)=C\CC[C@@]1(C)O[C@@H]21 | -8.72% (active) | -5.37% (active) | 9.26% (active) | 7.16% (active) | 46% | 87.7% | 10.4% | -90.3% (active) | 57.4% | 91.2% | -15.2% (active) | -1.01% (active) | 2.87% (active) | -56.5% (active) | -29.7% (active) | -72.7% (active) | 79.8% | 37.9%
COc1ccccc1C(OC(C)=O)OC(C)=O | 88.7% | 101% | 112% | 112% | 111% | 104% | 112% | 106% | 106% | 100% | 95.3% | 102% | 104% | 108% | 90.9% | 95.7% | 105% | 105%
Cc1c(NC(=O)c2sc3nc4c(cc3c2N)CN(Cc2ccccc2)CC4)cccc1C(F)(F)F | 20.1% | 36.3% | 63.1% | 79.6% | 60% | 77.8% | 51% | 6.31% (active) | 31% | 43.7% | 48.9% | 49.2% | 13.1% | 19.3% | 16.4% | 19.5% | 64.7% | 27%
Cc1cccc(Cc2cnc(NC(=O)CCc3ccc(C)o3)s2)c1 | 5.14% (active) | 5.07% (active) | 20.3% | 35.7% | 53.3% | 24.5% | 32.2% | 2.58% (active) | 27.6% | 17.2% | 76.9% | 5.79% (active) | -23.1% (active) | 30% | 12.4% | 11.5% | 23.7% | 12.6%
COc1ccc2c(c1)O/C(=C/c1ccc(OCC(=O)Nc3ccc(S(N)(=O)=O)cc3)cc1)C2=O | 79.1% | 91.3% | 98.6% | 103% | 102% | 102% | 111% | 104% | 99.4% | 103% | 97.2% | 99.6% | 103% | 107% | 104% | 95.2% | 105% | 99.5%
COc1ccc(-c2ccc(NC(=O)Nc3cccc(C(F)(F)F)c3)c(C)n2)cc1 | 36.3% | 22.6% | 61.9% | 83% | 42.9% | 82.1% | 91.3% | 41.9% | 88.9% | 53.2% | 26.5% | 66.4% | 69.6% | 81% | 41.5% | 26.9% | 81.1% | 45.6%
